# Assay results taken from PubChem BioAssay (NCATS).
# Inconclusive results are not listed. Values without a mark were called inactive. Active and inactive are the calls of the source. Calls come from the whole dose curve; as a rule, active = well fitted inhibition curve with a large enough effect; inconclusive = small, poorly fitted or top-dose-only effect; inactive = flat fitted curve, though single readings scatter.
# Target: Voltage-gated inwardly rectifying potassium channel KCNH2 (Homo sapiens) (UniProt Q12809)
# Test: qHTS Assay for Small Molecule Inhibitors of the Human hERG Channel Activity (AID 588834);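 note: lower thallium flux fluorescence means stronger hERG block; nearly all actives have a fitted effect of over 50% in size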; for activity change, negative = inhibition: top concentration of the series differs between compounds
# Details: U2OS BacMam hERG, FluxOR thallium flux fluorescence; series mostly up to 46.1 µM; activity change, negative = inhibition: at the top concentration
# How it was run: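 U2OS cells BacMam-transduced with hERG, 2000 cells/well, compound ~10 min at 37 °C before stimulation buffer. FluxOR thallium flux fluorescence read kinetically on FDSS; decrease indicates block; AC50 from Hill fits.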
# % is set by controls: 0 for no effect and ±100 for the full control effect; potency is the fitted concentration of half-maximal effect.
# Chain of Voltage-gated inwardly rectifying potassium channel KCNH2 (Homo sapiens) (Q12809 whole entry, looked up): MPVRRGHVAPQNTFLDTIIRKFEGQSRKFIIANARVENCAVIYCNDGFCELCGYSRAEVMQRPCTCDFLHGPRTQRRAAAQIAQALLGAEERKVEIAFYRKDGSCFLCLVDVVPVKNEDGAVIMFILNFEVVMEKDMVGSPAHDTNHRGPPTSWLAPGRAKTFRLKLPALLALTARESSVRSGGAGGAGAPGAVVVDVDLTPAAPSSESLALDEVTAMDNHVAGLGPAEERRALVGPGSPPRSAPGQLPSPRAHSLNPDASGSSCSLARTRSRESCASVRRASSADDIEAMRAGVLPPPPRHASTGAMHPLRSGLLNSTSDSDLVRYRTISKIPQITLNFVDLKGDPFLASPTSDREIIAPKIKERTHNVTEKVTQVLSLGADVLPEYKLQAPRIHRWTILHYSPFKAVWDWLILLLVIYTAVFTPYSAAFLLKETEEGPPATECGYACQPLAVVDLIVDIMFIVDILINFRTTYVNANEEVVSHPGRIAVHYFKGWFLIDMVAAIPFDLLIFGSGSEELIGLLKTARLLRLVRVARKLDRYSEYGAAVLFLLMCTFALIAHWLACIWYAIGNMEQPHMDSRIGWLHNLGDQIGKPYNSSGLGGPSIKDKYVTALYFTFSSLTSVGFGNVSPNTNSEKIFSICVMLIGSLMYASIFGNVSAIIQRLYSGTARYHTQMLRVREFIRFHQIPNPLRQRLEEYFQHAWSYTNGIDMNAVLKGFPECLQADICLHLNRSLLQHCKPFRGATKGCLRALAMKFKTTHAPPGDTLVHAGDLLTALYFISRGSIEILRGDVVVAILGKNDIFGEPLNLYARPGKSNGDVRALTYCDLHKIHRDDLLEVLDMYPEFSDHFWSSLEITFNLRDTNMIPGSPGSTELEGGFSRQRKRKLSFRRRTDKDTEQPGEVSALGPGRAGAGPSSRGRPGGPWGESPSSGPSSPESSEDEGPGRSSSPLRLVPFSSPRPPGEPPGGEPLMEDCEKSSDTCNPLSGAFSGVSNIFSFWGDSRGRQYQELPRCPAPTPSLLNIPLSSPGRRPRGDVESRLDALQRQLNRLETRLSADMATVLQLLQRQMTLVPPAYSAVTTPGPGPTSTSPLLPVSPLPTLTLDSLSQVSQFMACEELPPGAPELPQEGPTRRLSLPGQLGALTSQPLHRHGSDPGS
Structure (SMILES),"activity change, negative = inhibition",Potency
CC(=O)Nc1ccc(S(=O)(=O)Nc2ccc([N+](=O)[O-])cc2)cc1,-9.59%,–
Cc1ncc(CO)c(C=O)c1O,9.29%,–
O=C1C(O)=C(O)C(=O)C(O)=C1O,-19%,–
CC(C)[N+](C)(C)CC(O)COc1cccc2ccccc12 (stereo not given),3.46%,–
CC1CCc2c(N3CCC(O)CC3)c(F)cc3c(=O)c(C(=O)O)cn1c23 (stereo not given),4.64%,–
CCCCNC(=O)NS(=O)(=O)c1ccc(N)cc1,9.29%,–
CCOC(=O)c1ccc(N)cc1,-0.375% [at 20.6 µM],–
O=S(c1cc(Cl)cc(Cl)c1O)c1cc(Cl)cc(Cl)c1O,4.33%,–
CC(=O)NC(=O)c1ccccc1O,15.6%,–
CC(=O)Nc1ccc(OC(=O)c2ccccc2OC(C)=O)cc1,7.09%,–
O=C(Nc1cccc(C2=NCCN2)c1)Nc1cccc(C2=NCCN2)c1,-4.14%,–
CC(=O)O[C@H]1C[C@@H]2CC[C@@H]3[C@H](CC[C@@]4(C)[C@H]3C[C@H]([N+]3(C)CCCCC3)[C@@H]4OC(C)=O)[C@@]2(C)C[C@@H]1N1CCCCC1,22.7%,–
COc1cc(C)nc(-n2nc(C)cc2OC)n1,-3.42% [at 20.6 µM],–
COc1ccc(CCN(C)CCCN2CCc3cc(OC)c(OC)cc3CC2=O)cc1OC,–,7.94 µM (active)
CC(=O)Nc1ccc(OCC(O)CNC(C)C)cc1 (stereo not given),-1.44%,–
CC(=O)NCCCCCC(=O)O,4.21%,–
CCN1/C(=C/C=C/c2sc3ccccc3[n+]2CC)Sc2ccccc21,–,1.41 µM (active)
O=C(O)CCC(=O)Nc1ccc(S(=O)(=O)Nc2nccs2)cc1,-4.19% [at 20.6 µM],–

Structure (SMILES),"activity change, negative = inhibition",Potency
N#CCC(=O)NN,-0.173%,–
CC(=O)N[C@@H](CCC(=O)O)C(=O)O,6.61%,–
CCN(CC)CCNC(=O)COc1ccc(OC)cc1,-9.49%,–
CN1CCN(c2cc3c(cc2F)c(=O)c(C(=O)O)cn3-c2ccc(F)cc2)CC1,-7.8%,–
CC(=O)Oc1ccc(C)cc1,0.766%,–
Cc1cccc(C)c1NC(=O)c1ccccc1C(=O)O,-23.5%,–
COc1cc(NS(=O)(=O)c2ccc(N)cc2)ncn1,-22.6% [at 20.6 µM],–
NS(=O)(=O)c1ccc(Cl)c(S(N)(=O)=O)c1,8.84%,–
COc1ccc(CN(CCN(C)C)c2ncccn2)cc1,-25%,–
Nc1ccc(C(=O)NCC(=O)O)cc1,0.245% [at 20.6 µM],–
CC(C)(C)NC[C@H](O)COc1cccc2c1CCCC2=O,6.09% [at 20.6 µM],–
Cc1nc(-c2ccc(Cl)cc2)oc1COC(C)(C)C(=O)O,8.4%,–
CCN(CC)CCOc1ccc2c(c1)C(=O)c1cc(OCCN(CC)CC)ccc1-2,3.05%,–
OC1C(O)C(O)C(O)C(O)C1O (stereo not given),0.998%,–
N=C(N)N1CCc2ccccc2C1,12.5%,–
Cc1cccc(C)c1NC(=O)CN1CCCCCC1,-0.0116%,–
COC(=O)C(c1ccccc1Cl)N1CCc2sccc2C1 (stereo not given),5.82%,–
